Data reported in PubChem BioAssay AID1159580 (chemical genetic matrix, 2015).
Where “and” joins values, the source holds several entries; their conditions need not be identical. Equal values may be shown once. Among all 5,500 compounds or so, about 2,000 (36%) were called active. Roughly 18% stayed inconclusive and do not appear here. No stated cut-off is given here; in the data, active means normalized growth mostly below about 0.91 (no sharp cut-off); inconclusive means no clear call, values can overlap the other calls; inactive means mostly above about 0.92. The list shows a part of the results.

Assay: chemical genetic growth profiling, strain panel (AID 1159580);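 further: tested at 20 µM; growth read once vehicle control cultures reached saturation at 30 °C; 1 = growth at the plate median or of vehicle wells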
Conditions: S. cerevisiae deletion strains, growth OD

Measured: normalized growth

Fc1ccc(C(c2ccc(F)cc2)N2CCN(C/C=C/c3ccccc3)CC2)cc1
inactive: locus YJR075W, strain HOC1, stronger effect = lower value 0.952 | locus YKL009W, strain mrt4, stronger effect = lower value 0.965 | locus YKL068W, stronger effect = lower value 0.982 | locus YKL085W, strain MDH1 (second series), stronger effect = lower value 0.974 | locus YKL085W, strain MDH1, stronger effect = lower value 0.974 | locus YKL190W, strain CNB1, stronger effect = lower value 0.974 | locus YKR001C, strain vps1, stronger effect = lower value 0.972 | locus YLR058C, strain SHM2, stronger effect = lower value 0.981 | locus YLR102C, strain apc9, stronger effect = lower value 0.988 | locus YLR113W, strain HOG1, stronger effect = lower value 0.963 | locus YLR262C, strain YPT6, stronger effect = lower value 1.34 | locus YLR268W, strain sec22, stronger effect = lower value 0.933 | locus YLR330W, strain CHS5, stronger effect = lower value 0.988 | locus YLR342W, strain FKS1 (second series), stronger effect = lower value 0.981 | locus YLR371W, strain rom2, stronger effect = lower value 0.969 | locus YLR384C, strain iki3, stronger effect = lower value 0.957 | locus YLR418C, strain cdc73, stronger effect = lower value 0.993 | locus YML016C, strain PPZ1, stronger effect = lower value 0.992 | locus YML032C, strain rad52, stronger effect = lower value 0.948 | locus YML124C, strain tub3, stronger effect = lower value 0.991 | locus YMR078C, strain ctf18, stronger effect = lower value 0.966 | locus YMR223W, strain ubp8, stronger effect = lower value 0.988 | locus YMR263W, strain SAP30, stronger effect = lower value 0.968 | locus YMR307W, strain GAS1, stronger effect = lower value 1.28 and 0.996 | locus YNL067W, strain RPL9B, stronger effect = lower value 0.964
active: locus YKL160W, strain elf1, stronger effect = lower value 0.168 | locus YKR026C, strain gcn3, stronger effect = lower value 0.412 | locus YKR091W, strain srl3, stronger effect = lower value 0.444 | locus YLL001W, strain dnm1, stronger effect = lower value 0.293 | locus YLL026W, stronger effect = lower value 0.257 | locus YLL041C, strain sdh2, stronger effect = lower value 0.41 | locus YLR027C, strain aat2, stronger effect = lower value 0.306 | locus YLR039C, strain RIC1, stronger effect = lower value 1.36 [resistant] | locus YLR221C, strain rsa3, stronger effect = lower value 0.18 | locus YLR258W, strain gsy2, stronger effect = lower value 0.32 | locus YLR262C, strain YPT6 (second series), stronger effect = lower value 0.749 | locus YLR320W, strain mms22, stronger effect = lower value 0.137 | locus YLR342W, strain FKS1, stronger effect = lower value 0.25 | locus YLR357W, strain rsc2, stronger effect = lower value 0.544 | locus YLR370C, strain arc18, stronger effect = lower value 0.226 | locus YML120C, strain ndi1, stronger effect = lower value 0.24 | locus YMR058W, strain fet3, stronger effect = lower value 0.266 | locus YMR125W, strain sto1, stronger effect = lower value 0.17 | locus YMR129W, stronger effect = lower value 0.222 | locus YMR205C, strain PFK2, stronger effect = lower value 0.332 | locus YMR231W, strain pep5, stronger effect = lower value 0.794 | locus YNL071W, strain lat1, stronger effect = lower value 0.119
